Source: the supplement of paper PMC9135407
Structures can show the parent of a compound that is named as a salt. Values without a mark were called inactive.

System: primary human hepatic stellate cells (donor 1)
Test: COL1A1 mRNA fold change vs DMSO (normalised to PSMB2); higher = more COL1A1 expression, active = hit call of the paper
Settings: 48 h
Method: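 Secondary qRT-PCR screen in primary human HSCs (donor 1), 384-well plates, with compounds dispensed in quadruplicate and incubated for 48 h. Cells-to-CT lysates were used for multiplexed TaqMan qPCR of ACTA2 or COL1A1 with PSMB2 as reference. Fold changes versus DMSO come from a linear model (Ct_gene ~ Ct_PSMB2 + plate + chemical). A hit is defined as COL1A1 and ACTA2 FC <0.5 (FDR <0.05) with PSMB2 between 0.2 and 2.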

Row | SMILES | COL1A1 mRNA fold change
1 | C[C@@H]1O[C@@H](O[C@H]2C[C@@H](O)[C@]3(CO)[C@H]4[C@H](O)C[C@]5(C)[C@@H](C6=CC(=O)OC6)CC[C@]5(O)[C@@H]4CC[C@]3(O)C2)[C@H](O)[C@H](O)[C@H]1O [Ouabain] (33.3333 µM) | 0.0962 (active)
2 | CCN1CCN(C(=O)Cc2ccc(Nc3ncc(F)c(Nc4ccc(C(=O)Nc5ccccc5Cl)cc4)n3)cc2)CC1 [Aurora A Inhibitor I] (33.3333 µM) | 0.0414
3 | O=C1C2CCN(CC2)C1(CO)CO (90 µM) | 1.07
4 | CN(C(=O)Cc1ccc(Cl)c(Cl)c1)[C@H](CN1CCCC1)c1ccccc1 [ICI-199,441 hydrochloride] (33.3333 µM) | 0.743
5 | CC[C@H]1CN2CCc3cc(OC)c(OC)cc3[C@@H]2C[C@@H]1C[C@H]1NCCc2cc(OC)c(OC)cc21 [Emetine] (12.0333 µM) | 0.216 (active)
6 | CO[C@H]1CC[C@@H](O[C@H]2C[C@H]([C@]3(C)CC[C@]4(C[C@H](O)[C@@H](C)[C@@H]([C@@H](C)/C=C(\C)C(=O)[C@H](C)C[C@H](C)C(=O)O)O4)O3)O[C@]3(O[C@@H]([C@H]4O[C@@](O)(CO)[C@H](C)C[C@@H]4C)C[C@@H]3C)[C@@H]2C)O[C@@H]1C [Nanchangmycin] (11.1 µM) | 0.223 (active)
7 | COc1ccc2[nH]cc(C3=CCNCC3)c2c1 (33.3333 µM) | 2.45
8 | CN1[C@@H]2CC[C@H]1C[C@@H](OC(c1ccc(F)cc1)c1ccc(F)cc1)C2 [3 α-Bis-(4-fluorophenyl) methoxytropane hydrochloride] (33.3333 µM) | 1.54
9 | CC1=NCCc2c1[nH]c1cc(O)ccc21 [Harmalol hydrochloride dihydrate] (24.4333 µM) | 1.24
10 | CN[C@@H]1C[C@H]2O[C@@](C)([C@@H]1OC)n1c3ccccc3c3c4c(c5c6ccccc6n2c5c31)C(=O)NC4 [staurosporine] (35.6667 µM) | 0.11
11 | CC(C(=O)OC1CC2CCC(C1)N2C)c1ccc(Br)cc1 (configuration not stated) [PG-9 maleate] (33.3333 µM) | 0.598
12 | CCCCCCCCCCCCCC(=O)O[C@@H]1[C@@H](C)[C@@]2(O)[C@@H](C=C(CO)C[C@]3(O)C(=O)C(C)=C[C@@H]23)[C@@H]2C(C)(C)[C@]12OC(C)=O [Phorbol 12-myristate 13-acetate] (27.0333 µM) | 0.71
13 | O=c1[nH]c2ccccc2n1C1CCN(CCCC(c2ccc(F)cc2)c2ccc(F)cc2)CC1 [Pimozide] (33.3333 µM) | 0.027
14 | O=[N+]([O-])/C=C/c1ccc2c(c1)OCO2 (3.7 µM) | 0.638
15 | O=C1/C(=C/c2ccccc2)C[C@@]2(O)[C@H]3Cc4ccc(O)c5c4[C@@]2(CCN3CC2CC2)[C@H]1O5 [BNTX maleate] (33.3333 µM) | 0.233
16 | CC1=C(CC/C(C)=C/CCC2=CC[C@H](C3=CC(=O)O[C@H]3O)O[C@H]2O)C(C)(C)CCC1 [Manoalide] (40 µM) | 0.236 (active)
17 | COc1ccc2c(c[n+](C)c3c4cc5c(cc4ccc23)OCO5)c1OC (6.66667 µM) | 0.204
18 | C[C@]12CC[C@H](O)C[C@H]1CC[C@@H]1[C@@H]2CC[C@]2(C)[C@@H](C3=CC(=O)OC3)CC[C@]12O [Digitoxigenin] (33.3333 µM) | 0.099 (active)
19 | CC1=C(O)C(=O)C=C2C1=CC=C1[C@@]2(C)CC[C@@]2(C)[C@@H]3C[C@](C)(C(=O)O)CC[C@]3(C)CC[C@]12C [Celastrol] (3.33333 µM) | 1.09
20 | C[C@H](N)Cn1ccc2cc(F)c(Cl)cc21 [Ro 60-0175 fumarate] (33.3333 µM) | 2.21
21 | Fc1cc(F)c2c(c1)[C@H]1C=CC[C@H]1C(c1cccnc1)N2 (some centres not stated) [Golgicide A] (33.3333 µM) | 0.111 (active)
22 | CCN(CC)CCO[C@H]1CC[C@@]2(C)C(=CC[C@@H]3[C@@H]2CC[C@]2(C)C(=O)CC[C@@H]32)C1 (33.3333 µM) | 0.921
